Assay results taken from PubChem BioAssay (EPA / NIEHS).
Records with an inconclusive call do not appear. Active and inactive are the calls of the source. How the source made its calls, unless noted: active means hit-call score of the fitted dose curve at least 0.9, where 1 is the maximum; inconclusive means response in the unintended direction; inactive means score below 0.9.

Tests used:
[1] = Tanguay_ZF_120hpf_MORT_legacy: (Legacy) Oregon State University Tanguay Lab 120 Hour Post-fertilization zebrafish Assay for Mortality (AID 2283633)
Summary of the method: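 Dechorionated Tropical 5D wild-type zebrafish embryos, one per well from 6 hpf, were statically exposed at 28C in the dark until 120 hpf (0.64% DMSO final). Mortality was scored as present/absent by brightfield microscopy, fitted positively versus DMSO.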

[2] = Tanguay_ZF_120hpf_YSE_legacy: (Legacy) Oregon State University Tanguay Lab 120 Hour Post-fertilization zebrafish Assay for Yolk Sac Edema (AID 2283634)
Summary of the method: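 Tropical 5D wild-type embryos, dechorionated with pronase at 4 hpf, were exposed singly from 6 hpf to 120 hpf under static, sealed, dark conditions at 28C with 0.64% DMSO final. Yolk sac edema was scored present/absent by brightfield microscopy.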

[3] = Tanguay_ZF_120hpf_AXIS_legacy: (Legacy) Oregon State University Tanguay Lab 120 Hour Post-fertilization zebrafish Assay for Body Axis Malformation (AID 2283635)
Summary of the method: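 Tropical 5D wild-type zebrafish embryos, dechorionated with pronase at 4 hpf, were placed singly in wells at 6 hpf and exposed statically to test chemical (0.64% DMSO final) at 28C until 120 hpf, then scored by brightfield for body axis defects.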

[4] = Tanguay_ZF_120hpf_EYE_legacy: (Legacy) Oregon State University Tanguay Lab 120 Hour Post-fertilization zebrafish Assay for Eye Malformation (AID 2283636);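 further: binary presence or absence of eye malformation scored by brightfield in 120 hpf larvae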
Summary of the method: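 Binary brightfield scoring of eye defects at 120 hpf after static exposure from 6 hpf of single pronase-dechorionated wild-type embryos (28C, 0.64% DMSO). Non-mortality endpoints omitted where embryos died; fit vs DMSO.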

[5] = Tanguay_ZF_120hpf_SNOU_legacy: (Legacy) Oregon State University Tanguay Lab 120 Hour Post-fertilization zebrafish Assay for Snout Malformation (AID 2283637)
Summary of the method: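 Binary snout-malformation call at 120 hpf in wild-type 5D embryos, chorion removed by pronase, under static exposure from 6 hpf at 28C (0.64% DMSO). Embryos dying by 24 or 120 hpf excluded.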

[6] = Tanguay_ZF_120hpf_JAW_legacy: (Legacy) Oregon State University Tanguay Lab 120 Hour Post-fertilization zebrafish Assay for Jaw Malformation (AID 2283638)
Summary of the method: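 Tropical 5D wild-type embryos, dechorionated with pronase at 4 hpf, were placed singly per well at 6 hpf and statically exposed at 28C until 120 hpf (0.64% DMSO final). Jaw malformation scored as present/absent by brightfield microscopy at 120 hpf, analyzed relative to DMSO.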

[7] = Tanguay_ZF_120hpf_OTIC_legacy: (Legacy) Oregon State University Tanguay Lab 120 Hour Post-fertilization zebrafish Assay for Otic Vesicle Malformation (AID 2283639)
Summary of the method: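 Binary scoring of otic vesicle defects at 120 hpf in zebrafish (Tropical 5D) held under static exposure at 28C, sealed and shaded, with final DMSO 0.64%. Embryos dying by 24 or 120 hpf excluded; fitted positively against DMSO.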

[8] = Tanguay_ZF_120hpf_PE_legacy: (Legacy) Oregon State University Tanguay Lab 120 Hour Post-fertilization zebrafish Assay for Pericardial Edema (AID 2283640)
Summary of the method: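 Tropical 5D wild-type zebrafish embryos were exposed statically to 120 hpf at 28C, sealed and foil-covered, in 0.64% DMSO final. Pericardial edema was scored present/absent by brightfield microscopy; dead embryos were not scored.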

[9] = Tanguay_ZF_120hpf_BRAI_legacy: (Legacy) Oregon State University Tanguay Lab 120 Hour Post-fertilization zebrafish Assay for Brain Malformation (AID 2283641)
Summary of the method: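 Tropical 5D wild-type zebrafish embryos were exposed statically in sealed, foil-covered plates at 28C until 120 hpf, with 0.64% (vol/vol) final DMSO. Brain malformation was scored present/absent by brightfield microscopy, relative to DMSO baseline.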

[10] = Tanguay_ZF_120hpf_SOMI_legacy: (Legacy) Oregon State University Tanguay Lab 120 Hour Post-fertilization zebrafish Assay for Somite Malformation (AID 2283647)
Summary of the method: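 Tropical 5D wild-type zebrafish embryos, dechorionated with pronase at 4 hpf, were placed singly at 6 hpf and statically exposed until 120 hpf at 28C in 0.64% DMSO. Somite malformation was scored present/absent by brightfield microscopy versus DMSO.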

[11] = Tanguay_ZF_120hpf_PFIN_legacy: (Legacy) Oregon State University Tanguay Lab 120 Hour Post-fertilization zebrafish Assay for Pectoral Fin Malformation (AID 2283648);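 further: each larva judged yes or no for fin defect by brightfield with dead larvae skipped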
Summary of the method: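 Pectoral fin malformation was recorded as a binary endpoint at 120 hpf in wild-type Tropical 5D larvae, which had been dechorionated and exposed statically from 6 hpf at 28C in 0.64% DMSO. Dead embryos were excluded.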

[12] = Tanguay_ZF_120hpf_CFIN_legacy: (Legacy) Oregon State University Tanguay Lab 120 Hour Post-fertilization zebrafish Assay for Caudal Fin Malformation (AID 2283649)
Summary of the method: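 Tropical 5D wild-type embryos, dechorionated with pronase at 4 hpf, were placed singly in wells at 6 hpf and statically exposed to compound at 28C until 120 hpf (0.64% DMSO). Caudal fin malformation was scored present/absent by brightfield microscopy.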

[13] = Tanguay_ZF_120hpf_SWIM_legacy: (Legacy) Oregon State University Tanguay Lab 120 Hour Post-fertilization zebrafish Assay for Swim Bladder Malformation (AID 2283654);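 further: swim bladder malformation in each larva scored yes or no under brightfield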
Summary of the method: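 Scoring is binary for swim bladder defects at 120 hpf, by brightfield inspection of zebrafish larvae. Embryos were exposed singly from 6 hpf after pronase dechorionation, at 28C with 0.64% DMSO; mortality excluded scoring.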

[14] = Tanguay_ZF_120hpf_TRUN_legacy: (Legacy) Oregon State University Tanguay Lab 120 Hour Post-fertilization zebrafish Assay for Truncated Body (AID 2283655)
Summary of the method: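 Tropical 5D wild-type embryos, dechorionated with pronase at 4 hpf, were placed singly in wells at 6 hpf and statically exposed at 28C until 120 hpf, final DMSO 0.64%. Truncated body was scored present/absent by brightfield microscopy.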

[15] = Tanguay_ZF_120hpf_NC_legacy: (Legacy) Oregon State University Tanguay Lab 120 Hour Post-fertilization zebrafish Assay for Notochord and Tail Malformation (AID 2283656)
Summary of the method: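 Binary scoring of notochord distortion by brightfield microscopy; embryos dying were not scored. Wild-type Tropical 5D embryos, chorion removed, exposed singly and statically from 6 to 120 hpf, 28C, sealed, 0.64% DMSO.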

[16] = Tanguay_ZF_120hpf_CIRC_legacy: (Legacy) Oregon State University Tanguay Lab 120 Hour Post-fertilization zebrafish Assay for Circulatory Malformation (AID 2283651)
Summary of the method: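 Binary circulatory malformation call at 120 hpf by brightfield imaging of zebrafish larvae; chorion removed at 4 hpf, static exposure from 6 hpf in sealed dark plates at 28C, final DMSO 0.64%; non-mortality endpoints skipped if embryo died.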

[17] = read-out: kallikrein-3 (KLK3), KLK3 (gene 354); assay: LTEA_HepaRG_KLK3: Life Technologies and Expression Analysis (LTEA) Assay for kallikrein-3 (KLK3) using HepaRG (AID 2283652; active means hit-call score of the fitted dose curve at least 0.9, where 1 is the maximum; inactive means score below 0.9); conditions: mRNA level, 48 h; actives raise or lower the signal
Summary of the method: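 KLK3 transcript levels were measured by TaqMan qRT-PCR with normalisation to three housekeeping genes. HepaRG cultures received chemicals for 48 h at up to 100 uM (half-log, 8 points, 0.5% DMSO vehicle), fitted in both directions against DMSO.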

[18] = read-out: solute carrier (SLC22A6), SLC22A6 (gene 9356); assay: LTEA_HepaRG_SLC22A6: Life Technologies and Expression Analysis (LTEA) Assay for solute carrier (SLC22A6) using HepaRG (AID 2283653; active means hit-call score of the fitted dose curve at least 0.9, where 1 is the maximum; inactive means score below 0.9); conditions: mRNA level, 48 h; actives raise or lower the signal
Summary of the method: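 Differentiated human HepaRG cells were exposed for 48 h in serum-free induction medium to eight concentrations (top 100 uM, half-log steps, 0.5% DMSO), in duplicate. SLC22A6 mRNA was quantified by qRT-PCR, normalised to ACTB, GAPDH and POLR2A, and fitted bidirectionally against DMSO.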

[19] = read-out: solute carrier (SLC10A1), SLC10A1 (gene 6554); assay: LTEA_HepaRG_SLC10A1: Life Technologies and Expression Analysis (LTEA) Assay for solute carrier (SLC10A1) using HepaRG (AID 2283657; active means hit-call score of the fitted dose curve at least 0.9, where 1 is the maximum; inactive means score below 0.9); conditions: mRNA level, 48 h; actives raise or lower the signal
Summary of the method: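 SLC10A1 transcript measured by TaqMan qRT-PCR, housekeeping-normalised, after 48 h chemical treatment of human HepaRG cells. Eight concentrations (half-log, max 100 uM, 0.5% DMSO vehicle) in duplicate; fitted bidirectionally against DMSO baseline.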

[20] = read-out: matrix metalloproteinase-1 (MMP1), MMP1 (gene 4312); assay: LTEA_HepaRG_MMP1: Life Technologies and Expression Analysis (LTEA) Assay for matrix metalloproteinase-1 (MMP1) using HepaRG (AID 2283658; active means hit-call score of the fitted dose curve at least 0.9, where 1 is the maximum; inactive means score below 0.9); conditions: mRNA level, 48 h; actives raise or lower the signal
Summary of the method: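 Differentiated HepaRG cells, plated 48 h then switched to serum-free induction medium, were exposed in duplicate for 48 h to eight half-log concentrations up to 100 uM in 0.5% DMSO; MMP1 mRNA measured by qRT-PCR, normalized to ACTB, GAPDH, POLR2A.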

Measured: outcome

O=P(Oc1ccccc1)(Oc1ccccc1)Oc1ccccc1
not listed: [16] | [17] | [18] | [19] | [20]
inactive: all other assays above

CCCCN(CCCC)SN(C)C(=O)Oc1cccc2c1OC(C)(C)C2
not listed: [4] | [8] | [17] | [18] | [19] | [20]
inactive: all other assays above

Cc1ccc(N)cc1N
not listed: [2] | [6] | [11] | [12] | [17] | [18] | [19] | [20]
inactive: all other assays above

Cc1ccc(O)cc1C
not listed: [7] | [9] | [17] | [18] | [19] | [20]
inactive: all other assays above

CCOc1ccc(C(C)(C)COCc2cccc(Oc3ccccc3)c2)cc1
not listed: [3] | [7] | [17] | [18] | [19] | [20]
inactive: all other assays above

ClC(Cl)c1ccccc1
not listed: [9] | [10] | [17] | [18] | [19] | [20]
inactive: all other assays above

CCOC(=O)c1ccccc1C(=O)OCC
not listed: [7] | [15] | [17] | [18] | [19] | [20]
inactive: all other assays above

CC(C)(C)c1ccc(O)cc1
not listed: [7] | [9] | [17] | [18] | [19] | [20]
inactive: all other assays above

CCCCN(CCCC)N=O
not listed: [7] | [15] | [16] | [17] | [18] | [19] | [20]
inactive: all other assays above

Cc1cccc(N)c1
not listed: [7] | [11] | [17] | [18] | [19] | [20]
inactive: all other assays above

c1nc[nH]n1
inactive: [5] | [7] | [9] | [10] | [12] | [16] | [15]

ClC(Cl)(Cl)c1ccccc1
inactive: [1] | [2] | [3] | [4] | [6] | [7] | [10] | [12] | [16]

CN(C)C(=O)Cl
not listed: [3] | [10] | [11] | [13] | [17] | [18] | [19] | [20]
inactive: all other assays above

CCOP(=S)(Oc1ccc([N+](=O)[O-])cc1)c1ccccc1 (stereo not drawn)
not listed: [2] | [17] | [18] | [19] | [20]
inactive: all other assays above

Nc1ccc(Cl)cc1
not listed: [2] | [11] | [14] | [17] | [18] | [19] | [20]
inactive: all other assays above

CCCCCCCc1ccc(O)cc1
not listed: [7] | [12] | [17] | [18] | [19] | [20]
inactive: all other assays above

CCNc1nc(Cl)nc(NC(C)(C)C)n1
not listed: [3] | [4] | [6] | [8] | [17] | [18] | [19] | [20]
inactive: all other assays above

CCCN(CCC)c1c([N+](=O)[O-])cc(C(C)C)cc1[N+](=O)[O-]
inactive: [1] | [2] | [5] | [8] | [9] | [10] | [11] | [12] | [13] | [14] | [15]

[N-]=[N+]=[N-]
not listed: [8] | [14] | [17] | [18] | [19] | [20]
inactive: all other assays above

CCN(CC)c1ccccc1
not listed: [3] | [4] | [6] | [11] | [17] | [18] | [19] | [20]
inactive: all other assays above

CC(C)(C)OOC(C)(C)C
not listed: [7]
inactive: all other assays above

Nc1cc2c3c(c1)C(c1ccccc1)=N[C@@H](NC(=O)c1cccnc1)C(=O)N3CC2
not listed: [3] | [4] | [7] | [9] | [17] | [18] | [19] | [20]
inactive: all other assays above

CC(Cl)(Cl)C(=O)O
not listed: [7] | [17] | [18] | [19] | [20]
inactive: all other assays above
